# Source: the supplement of paper PMC8728848
# This excerpt belongs to a sample that is enriched for the strongest signals.
# B1: Mcg Light Chain Dimer (Homo sapiens), Q6PIK1 (protein)
# chain: MAGFPLLLTLLTHCAGSWGQSLLTQPPSVSGTPGQRVTISCSGSSSNIGINYVYWYQQIPGTAPKLLISTNDQRPSGVPDRFSGSKSGTSASLAIGGLRSEDEAHYYCAAWDDSMSGPGYAFGTGTKVTVLRQPKANPTVTLFPPSSEELQANKATLVCLISDFYPGAVTVAWKADGSPVKAGVETTKPSKQSNNKYAASSYLSLTPEQWKSHRSYSCQVTHEGSTVEKTVAPTECS
# B2: Angptl4 (Homo sapiens), Q9BY76 (protein)
# chain: MSGAPTAGAALMLCAATAVLLSAQGGPVQSKSPRFASWDEMNVLAHGLLQLGQGLREHAERTRSQLSALERRLSACGSACQGTEGSTDLPLAPESRVDPEVLHSLQTQLKAQNSRIQQLFHKVAQQQRHLEKQHLRIQHLQSQFGLLDHKHLDHEVAKPARRKRLPEMAQPVDPAHNVSRLHRLPRDCQELFQVGERQSGLFEIQPQGSPPFLVNCKMTSDGGWTVIQRRHDGSVDFNRPWEAYKAGFGDPHGEFWLGLEKVHSITGDRNSRLAVQLRDWDGNAELLQFSVHLGGEDTAYSLQLTAPVAGQLGATTVPPSGLSVPFSTWDQDHDLRRDKNCAKSLSGGWWFGTCSHSNLNGQYFRSIPQQRQKLKKGIFWKTWRGRYYPLQATTMLIQPMAAEAAS
# What was measured:
# Experiment in all cases: glycan array binding signal (z-score within array); higher = stronger binding
# Conditions in all cases: glycan notation: IUPAC condensed, linker removed
# [1] = molecular target: Fuc(a1-2)Gal(b1-3)GalNAc(b1-3)Gal
# Method in brief: (§1)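 The binding signal is a Z-score computed within each array. Data were drawn from 3228 arrays in the Consortium for Functional Glycomics database, restricted to those with a known protein sequence. Scores were averaged over arrays of the same protein sequence at different concentrations or buffers, and over linkers, and negative values can be taken as non-binding.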
# [2] = molecular target: Fuc(a1-2)[Gal(a1-3)]Gal(b1-4)Glc
# Method in brief: as §1
# [3] = molecular target: Fuc(a1-2)[GalNAc(b1-3)]Gal
# Method in brief: as §1
# [4] = molecular target: Fuc(a1-3)[Gal3S(b1-4)]GlcNAc6S
# Method in brief: as §1
# Gal(a1-3)Gal(b1-4)Glc = molecular target: Gal(a1-3)Gal(b1-4)Glc
# Method in brief: as §1
# [5] = molecular target: Gal(a1-3)Gal(b1-4)[Fuc(a1-3)]GlcNAc
# Method in brief: as §1
# [6] = molecular target: Gal(b1-3)[GlcNAc(b1-6)]GalNAc
# Method in brief: as §1
# Gal(b1-4)Glc6S = molecular target: Gal(b1-4)Glc6S
# Method in brief: as §1
# [7] = molecular target: Gal(b1-4)GlcNAc(b1-3)Gal(b1-4)GlcNAc
# Method in brief: as §1
# [8] = molecular target: Gal3S(b1-4)[Fuc(a1-3)]Glc
# Method in brief: as §1
# Gal3S4S(b1-4)GlcNAc = molecular target: Gal3S4S(b1-4)GlcNAc
# Method in brief: as §1
# Gal3S6S(b1-4)GlcNAc6S = molecular target: Gal3S6S(b1-4)GlcNAc6S
# Method in brief: as §1
# Gal6S(b1-4)GlcNAc6S = molecular target: Gal6S(b1-4)GlcNAc6S
# Method in brief: as §1
# Man(a1-3)[Man(a1-6)]Man = molecular target: Man(a1-3)[Man(a1-6)]Man
# Method in brief: as §1
# [9] = molecular target: Man(a1-3)[Man(a1-6)]Man(b1-4)GlcNAc(b1-4)GlcNAc
# Method in brief: as §1
# [10] = molecular target: Neu5Ac(a2-3)Gal(b1-3)GalNAc6S
# Method in brief: as §1
# [11] = molecular target: Neu5Ac(a2-3)Gal(b1-3)GlcNAc6S
# Method in brief: as §1
# [12] = molecular target: Neu5Ac(a2-3)Gal(b1-4)GlcNAc6S
# Method in brief: as §1
# [13] = molecular target: Neu5Ac(b2-6)Gal(b1-4)GlcNAc
# Method in brief: as §1
# [14] = molecular target: Neu5Gc(a2-3)Gal(b1-4)[Fuc(a1-3)]GlcNAc
# Method in brief: as §1
# [15] = molecular target: Neu5Gc(a2-6)Gal(b1-4)GlcNAc
# Method in brief: as §1
# [16] = molecular target: Fuc(a1-2)Gal(b1-4)GlcNAc(b1-3)Gal(b1-4)GlcNAc(b1-3)Gal(b1-4)GlcNAc
# Method in brief: as §1
# Fuc(a1-2)Gal6S(b1-4)Glc = molecular target: Fuc(a1-2)Gal6S(b1-4)Glc
# Method in brief: as §1
# [17] = molecular target: Fuc(a1-2)[Gal(a1-3)]Gal(b1-4)GlcNAc
# Method in brief: as §1
# Fuc(a1-3)GlcNAc = molecular target: Fuc(a1-3)GlcNAc
# Method in brief: as §1
# [18] = molecular target: Fuc(a1-3)[Gal(b1-4)]GlcNAc6S
# Method in brief: as §1
# Gal(b1-3)Gal = molecular target: Gal(b1-3)Gal
# Method in brief: as §1
# [19] = molecular target: Gal(b1-3)[Fuc(a1-4)]GlcNAc(b1-3)Gal(b1-4)[Fuc(a1-3)]GlcNAc
# Method in brief: as §1
# [20] = molecular target: Gal(b1-4)GlcNAc(b1-3)Gal(b1-4)Glc
# Method in brief: as §1
# [21] = molecular target: Gal(b1-4)GlcNAc(b1-3)Gal(b1-4)[Fuc(a1-3)]GlcNAc(b1-3)Gal(b1-4)[Fuc(a1-3)]GlcNAc
# Method in brief: as §1
# [22] = molecular target: Gal(b1-4)GlcNAc(b1-3)[GlcNAc(b1-6)]Gal(b1-4)GlcNAc
# Method in brief: as §1
# Gal3S(b1-4)Glc = molecular target: Gal3S(b1-4)Glc
# Method in brief: as §1
# GalNAc(b1-3)Gal = molecular target: GalNAc(b1-3)Gal
# Method in brief: as §1
# GalNAc(b1-4)GlcNAc = molecular target: GalNAc(b1-4)GlcNAc
# Method in brief: as §1
# Kdn(a2-3)Gal(b1-3)GlcNAc = molecular target: Kdn(a2-3)Gal(b1-3)GlcNAc
# Method in brief: as §1
# [23] = molecular target: Man(a1-3)[Man(a1-6)]Man(a1-6)[Man(a1-2)Man(a1-3)]Man(b1-4)GlcNAc(b1-4)GlcNAc
# Method in brief: as §1
# [24] = molecular target: Neu5Ac(a2-3)Gal(b1-3)[Fuc(a1-4)]GlcNAc
# Method in brief: as §1
# [25] = molecular target: Neu5Ac(a2-3)Gal(b1-4)GlcNAc(b1-3)Gal(b1-3)GlcNAc
# Method in brief: as §1
# [26] = molecular target: Neu5Ac(a2-3)Gal6S(b1-4)[Fuc(a1-3)]GlcNAc
# Method in brief: as §1
# Neu5Ac(a2-3)GalNAc = molecular target: Neu5Ac(a2-3)GalNAc
# Method in brief: as §1
# [27] = molecular target: Neu5Ac(a2-6)Gal(b1-4)GlcNAc(b1-2)Man(a1-6)[Gal(b1-4)GlcNAc(b1-2)Man(a1-3)]Man(b1-4)GlcNAc(b1-4)GlcNAc
# Method in brief: as §1
# [28] = molecular target: Neu5Ac(a2-6)Gal(b1-4)GlcNAc(b1-3)Gal(b1-4)[Fuc(a1-3)]GlcNAc(b1-3)Gal(b1-4)[Fuc(a1-3)]GlcNAc
# Method in brief: as §1
# [29] = molecular target: Neu5Ac(a2-8)Neu5Ac(a2-8)Neu5Ac
# Method in brief: as §1
binder,measurement,setting,value
B1,glycan array binding signal (z-score),[1],-0.611
same,glycan array binding signal (z-score),[2],-1.02
same,glycan array binding signal (z-score),[3],0.344
same,glycan array binding signal (z-score),[4],4.13
same,glycan array binding signal (z-score),Gal(a1-3)Gal(b1-4)Glc,-1.04
same,glycan array binding signal (z-score),[5],0.315
same,glycan array binding signal (z-score),[6],-0.568
same,glycan array binding signal (z-score),Gal(b1-4)Glc6S,0.905
same,glycan array binding signal (z-score),[7],-0.321
same,glycan array binding signal (z-score),[8],-0.54
same,glycan array binding signal (z-score),Gal3S4S(b1-4)GlcNAc,3.63
same,glycan array binding signal (z-score),Gal3S6S(b1-4)GlcNAc6S,5.67
same,glycan array binding signal (z-score),Gal6S(b1-4)GlcNAc6S,0.505
same,glycan array binding signal (z-score),Man(a1-3)[Man(a1-6)]Man,-1.04
same,glycan array binding signal (z-score),[9],-0.305
same,glycan array binding signal (z-score),[10],2.88
same,glycan array binding signal (z-score),[11],1.73
same,glycan array binding signal (z-score),[12],2.96
same,glycan array binding signal (z-score),[13],-0.955
same,glycan array binding signal (z-score),[14],1.2
same,glycan array binding signal (z-score),[15],0.325
B2,glycan array binding signal (z-score),[1],5.26
same,glycan array binding signal (z-score),[16],0.616
same,glycan array binding signal (z-score),Fuc(a1-2)Gal6S(b1-4)Glc,-0.253
same,glycan array binding signal (z-score),[17],0.087
same,glycan array binding signal (z-score),Fuc(a1-3)GlcNAc,-0.446
same,glycan array binding signal (z-score),[18],-0.527
same,glycan array binding signal (z-score),[5],-0.522
same,glycan array binding signal (z-score),Gal(b1-3)Gal,0.531
same,glycan array binding signal (z-score),[19],-0.192
same,glycan array binding signal (z-score),[6],-0.215
same,glycan array binding signal (z-score),[20],-0.407
same,glycan array binding signal (z-score),[21],3.98
same,glycan array binding signal (z-score),[22],-0.27
same,glycan array binding signal (z-score),Gal3S(b1-4)Glc,-0.052
same,glycan array binding signal (z-score),GalNAc(b1-3)Gal,-0.523
same,glycan array binding signal (z-score),GalNAc(b1-4)GlcNAc,-0.398
same,glycan array binding signal (z-score),Kdn(a2-3)Gal(b1-3)GlcNAc,0.691
same,glycan array binding signal (z-score),[23],5.32
same,glycan array binding signal (z-score),[11],7.07
same,glycan array binding signal (z-score),[24],-0.272
same,glycan array binding signal (z-score),[25],-0.262
same,glycan array binding signal (z-score),[26],-0.53
same,glycan array binding signal (z-score),Neu5Ac(a2-3)GalNAc,-0.954
same,glycan array binding signal (z-score),[27],4.1
same,glycan array binding signal (z-score),[28],0.162
same,glycan array binding signal (z-score),[29],-0.016
